This is a sample that favours compounds with a hit; in the whole collection about 3.2% have one here.
Hsp90 Hop PPI: changes Hsp90-Hop TPR2A binding signal, up or down. AlphaScreen TPR2A-His6 binding biotin-Hsp90 C-terminal peptide. Potency, µM (series often up to 57 µM). 71,000 tested, 0.44% active. AID 595; active means well fitted curve in either direction with a large enough effect; inconclusive means small, poorly fitted or top-dose-only effect, or another doubt
Tau fil binding: binds recombinant human tau filaments. recombinant tau filaments, thioflavin S fluorescence, 15 h; filaments grown with octadecylsulfate alongside compound. Potency, µM (titrated, usually from 57.1 µM). AID 596. 71,000 tested, 2% active. P10636;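 further: actives lower thioflavin S fluorescence by blocking filaments or displacing dye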
Target sequence (P10636 whole entry, looked up): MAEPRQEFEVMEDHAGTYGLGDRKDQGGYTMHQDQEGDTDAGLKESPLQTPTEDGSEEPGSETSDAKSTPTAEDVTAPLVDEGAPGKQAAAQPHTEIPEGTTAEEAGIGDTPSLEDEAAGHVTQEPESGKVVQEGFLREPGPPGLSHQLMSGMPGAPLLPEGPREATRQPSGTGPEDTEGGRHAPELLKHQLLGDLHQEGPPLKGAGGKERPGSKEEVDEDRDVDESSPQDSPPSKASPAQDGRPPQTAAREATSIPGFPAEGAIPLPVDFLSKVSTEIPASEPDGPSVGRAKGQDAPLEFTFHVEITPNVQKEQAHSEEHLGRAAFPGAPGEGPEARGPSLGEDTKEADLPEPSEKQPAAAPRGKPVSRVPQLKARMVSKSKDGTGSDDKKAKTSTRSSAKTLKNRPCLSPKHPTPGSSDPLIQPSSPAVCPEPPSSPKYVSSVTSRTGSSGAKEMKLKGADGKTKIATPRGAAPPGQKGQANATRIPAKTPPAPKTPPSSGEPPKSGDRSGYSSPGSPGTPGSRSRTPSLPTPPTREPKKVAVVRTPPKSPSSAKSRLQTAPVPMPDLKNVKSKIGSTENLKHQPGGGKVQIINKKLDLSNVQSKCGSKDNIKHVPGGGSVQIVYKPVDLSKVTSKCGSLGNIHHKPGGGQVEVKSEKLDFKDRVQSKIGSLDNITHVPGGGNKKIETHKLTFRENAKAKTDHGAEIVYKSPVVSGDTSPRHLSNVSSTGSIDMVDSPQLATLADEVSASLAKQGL
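Tau 2 uM in ThS buffer dispensed; compound added; 60 uM ODS added (finals 1 uM tau, 30 uM ODS); 15 h 37 C; fluor ex450/em510.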
15-hLO inh: inhibitors of human 15-lipoxygenase (ALOX15); 74,000 tested, 1.4% active; AID 887; purified 15hLO-1, xylenol orange hydroperoxide absorbance; P16050; Potency, µM (series often up to 57.1 µM), hits mostly inhibitors; further: nearly all actives have a fitted effect of over 55% in size
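Inhibition is scored from a chromogenic endpoint. After 15 min enzyme-compound contact, arachidonic acid (50 uM final) reacts 6 min with 40 nM 15hLO-1 at room temperature, then Fe-XO reagent is added for 30 min and absorbance ratio recorded.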
USP2a inhib: blocks human ubiquitin-specific protease USP2a | O75604 | USP2a enzymatic assay, qHTS inhibition | Potency, µM (highest dose often 38.3 µM), hits mostly inhibitors | 60,000 tested, 0.1% active | AID 927; further: nearly all actives have a fitted effect of over 60% in size
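20 nM USP2 core + cpd, 30 min RT; add 20 nM Ub-PLA2/20 uM NBD C6-HPC; read Ex460/Em535 at 0 h and 2.5 h. Normalized to NEM; qHTS curve fit/classification.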
Numbers stand for hits; n = inactive; u = inconclusive; x = no result shown; ! = a repeat was not active; [ ] = remark or other dose. Unless noted, the call rests on the fitted dose curve; in most records, active means well fitted curve in the direction sought with a large enough effect; inconclusive means small, poorly fitted or top-dose-only effect, or another doubt; inactive means no such curve, though single readings can be large; an effect the other way counts as inactive or inconclusive.

SMILES	Hsp90 Hop PPI	Tau fil binding	15-hLO inh	USP2a inhib
O=C(O)c1cc[c]([Hg][S]c2ncnc3nc[nH]c23)cc1	n[11 µM]	n[11.4 µM]	0.79µM	x
CCn1c(N)c(C(=O)NC)sc1=S	n	n	4µM	n
O=C1C(Cl)=C(Cl)C(=O)C(Cl)=C1Cl	n	n	0.16µM	n
CCN1C[C@@]2(COC)[C@H](O)C[C@H](OC)[C@@]34[C@@H]5C[C@@]6(O)[C@H](OC(=O)c7ccccc7)[C@H]5[C@@](OC(C)=O)([C@H]([C@@H](OC)[C@H]23)[C@H]14)[C@H](O)[C@@H]6OC	n	n	x	x
C=C1CC[C@H](O)C/C1=C/C=C1\CCC[C@]2(C)[C@@H]([C@H](C)CCCC(C)C)CC[C@@H]12	n	u	16µM	x
CN(C)c1ccc(N=Nc2ccccc2)cc1	13µM	16µM	n	x
CO[C@@H]1CC=C2CCN3CCC4=C(CC(=O)OC4)[C@]23C1	n	n	n	n
CN1CCc2cc3c(cc2[C@@H]1[C@H]1OC(=O)c2c1ccc1c2OCO1)OCO3	n	u	x	x
CCn1cnc2c(Nc3cccc(Cl)c3)nc(N[C@@H]3CCCC[C@H]3N)nc21	n	n	u	n
CC1CCCCN1CC(=O)c1ccc2cc[nH]c2c1 (stereo not given)	n	25µM	n	x
CCCCn1c(N)c(C(=O)NCCN2CCOCC2)c2nc3ccccc3nc21	u	n	n	n
C[N+]1(C)[C@@H]2CC[C@H]1CC(OC(=O)c1c[nH]c3ccccc13)C2 (stereo not given in full)	n	n	16µM	n
COc1ccc(OC)c(C(O)C(C)N)c1 (stereo not given)	x	x	n	n
C[C@@]12C=CC(=O)C=C1CC[C@@H]1C2=CC[C@]2(C)[C@@H]1CC[C@H]2C(=O)CN1CCN(c2cc(N3CCCC3)nc(N3CCCC3)n2)CC1	n	6.3µM	u	n
O=c1cc(-c2ccc(O)c(O)c2)oc2cc(O)cc(O)c12	n	u	2.5µM	n
CC(=NCc1ccco1)c1c(O)n(C)c(=O)n(C)c1=O	n	n	n	n
CC(C)Nc1ccc(Nc2ccccc2)cc1	u	16µM	u	x
C#CCN1C(C)=C(C(=O)CCO)[C@@H](c2cccc(-n3oo3)c2)C(C(=O)OC)=C1C	n	40µM	n	x
CC(C)CC(N(C)C)C1(c2ccc(Cl)cc2)CCC1 (stereo not given)	x	x	20µM!	n
Cc1cc[c]([Sb]2[O][C@H]([C@H](O)[C@H](O)C(=O)O)[C@@H](CO)[O]2)cc1	n[11 µM]	n[11.4 µM]	n[11.4 µM]	x
COC1=C[C@H]2[C@@H]3Cc4ccc(OC)c(O)c4[C@@]2(CCN3C)CC1=O	n	u	x	x
C[N+](C)(C)CC(=O)[O-]	x	x	n	n
COc1ccc2c(c1)[C@]13CCCC[C@@H]1[C@H](C2)NCC3	n	n	n	n
O=c1ccc2cc(O[C@@H]3O[C@@H](CO)[C@@H](O)[C@@H](O)[C@H]3O)c(O)cc2o1	n	u	x	x
O=C(CCCN1CCC2(CC1)C(=O)N(CCc1ccc(N=C=S)cc1)CN2c1ccccc1)c1ccc(F)cc1	u	n	x	x
SMILES	Hsp90 Hop PPI	Tau fil binding	15-hLO inh	USP2a inhib
Nc1ccc(-c2ccc(N)c(Cl)c2)cc1Cl	n	u	n	x
OC[C@H]1CCCN2CCCC[C@@H]12	n	u	x	x
COc1ccc(C2=NCC(=O)N(CC(=O)NCc3ccco3)c3sc4c(c32)CCCC4)cc1	n	n	u	n
CC(C)(C)c1cc(O)ccc1O	n[11 µM]	n[11.4 µM]	20µM	x
C[N+]1(C)C2CC[C@H]1CC(OC(=O)[C@@H](CO)c1ccccc1)C2 (stereo not given in full)	n[11 µM]	n[11.4 µM]	n[11.4 µM]	x
C[C@@H]1Cc2cc3c(cc2C(c2ccc(N)cc2)=NN1)OCO3	n	40µM	u	n
CC(=O)OCC1=C(C(=O)[O-])N2C(=O)[C@@H](NC(=O)CCC[C@@H](N)C(=O)[O-])[C@@H]2SC1.[Zn+2]	n	n	25µM	n
CC(=O)Nc1nnc(SCC(=O)NCCOc2ccccc2)s1	n	n	u	7.9µM
Nc1ccc(-c2ccc(N)c(O)c2)cc1O	u	5µM	u	x
C=C(C)[C@H]1Cc2c(ccc3c2O[C@H]2COc4cc(OC)c(OC)cc4[C@@H]2C3=O)O1	n	n	n	n
CC(=O)O.CC(=O)O.[Cd]	x	x	16µM	2.5µM
CC[C@@]12CCCN3CC[C@@]4(c5ccc(OC)c(O)c5N(C(C)=O)[C@H]4CC1)[C@H]32	n	n	x	x
NC(N)=Nc1ccc2[nH]c3c(c2c1)C[C@]1(O)[C@@H]2Cc4ccc(O)c5c4[C@]1(CCN2CC1CC1)[C@H]3O5	n	n	1.3µM	n
Fc1ccc(C(OCCN2CCN(CCCc3ccccc3)CC2)c2ccc(F)cc2)cc1	n	u	n	n
N[C@H](Cn1cc(I)c(=O)[nH]c1=O)C(=O)O	n	n	x	x
N=C(N)c1c(O)n(C2CCCCC2)c(=O)n(C2CCCCC2)c1=O	n	16µM	n	n
Cc1cc2c(C(C)C)c(O)c(O)c(C=O)c2c(O)c1-c1c(C)cc2c(C(C)C)c(O)c(O)c(C=O)c2c1O	u	1µM	u	n
O=C1NC(=O)C(=O)C(=O)N1	x	x	n	10µM
N#CS.N=C=S.N=C=S.[Cu].[NH2-].[NH2-].[NH2-].[NH2-].c1ccc2ncccc2c1	n[11 µM]	n[11.4 µM]	2.5µM	x
C=C[C@@H]1CN2CC[C@@H]1C[C@H]2[C@H](O)c1ccnc2ccccc12	n	u	x	x
O=C(O)[C@@H](O)[C@@H](O)[C@@H]1[O][Sb][O][C@@H]1CO	n[11 µM]	n[11.4 µM]	n[11.4 µM]	x
O=C(NC(=O)c1c(F)cccc1F)Nc1cc(Cl)c(OC(F)(F)C(F)C(F)(F)F)cc1Cl (stereo not given)	x	x	16µM	n
COc1cc2c(cc1O)C[C@@H]1c3c(cc(O)c(OC)c3-2)CCN1C	n[11 µM]	n[11.4 µM]	n[11.4 µM]	x
CC(C)(C)c1ccccc1O	n	n	n	x
C=CCN1C[C@H](C)N([C@H](c2ccc(C(=O)N(CC)CC)cc2)c2cccc(O)c2)C[C@H]1C	n	40µM	n	x
SMILES	Hsp90 Hop PPI	Tau fil binding	15-hLO inh	USP2a inhib
CC(C)[C@@]1(NC(=O)[C@@H]2C[C@H]3c4cccc5[nH]cc(c45)C[C@@H]3N(C)C2)O[C@@]2(O)[C@H]3CCCN3C(=O)[C@@H](Cc3ccccc3)N2C1=O	n	n	x	x
CC1=CC(=O)NP(=O)(Oc2ccc3ccccc3c2)N1 (stereo not given)	n	n	13µM	x
O=C1C=CC(=O)c2c1ccc1c2ccc2ccccc21	n	4µM	n	n
C[C@H]1[C@@H](O)[C@@H](C)/C=C\C=CCC\C=C/C=C\C=C/C=C[C@@H](O[C@H]2O[C@@H](C)[C@@H](O)[C@@H](N)[C@@H]2O)C[C@@H]2O[C@@](O)(C[C@@H](O)[C@H]2C(=O)O)C[C@@H](O)[C@@H](O)CC[C@@H](O)C[C@@H](O)C[C@@H](O)CC(=O)O[C@H]1C	n	n	7.9µM	n
COc1cc2c(cc1O)C[C@H]1c3c(cc(O)c(OC)c3-2)CCN1C	n	40µM!	n	n
C[C@]12Cc3cn4c(nc3C=C1CC[C@H]1[C@@H]2CC[C@@]2(C)[C@H]1CC[C@@]2(O)C#N)nc1ccccc14	n	n	n	n
O=c1[nH]c(=O)n(Cc2ccccc2)c(O)c1C=NCCCn1ccnc1	16µM	n	n	n
COC(=O)[C@@H]1C[C@@H]1[C@@H](NP(=O)(c1ccccc1)c1ccccc1)c1ccccc1	n	n	x	x
